# Measurements from PubChem BioAssay (NCI).
# This is part of a sample that, as a whole, favours compounds with a hit. Of some 83,000 tested, about 20% had one in any assay.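 The endpoint reported here, percent growth, reads 100 for growth as untreated, 0 for no net growth and -100 for all cells dead.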 Unmarked numbers belong to inactive results. The source made the active and inactive calls. Rule for the calls: active = growth percent below 10; inactive = the rest.
# Columns and labels:
# Assay in all cases: NCI-60 one-dose screen, 48 h (100 = growth as untreated, 0 = no growth, -100 = all killed)
# [1] = system: NCI-H23 lung; settings: 10 µM unless noted
# [2] = system: NCI-H226 lung; settings: 10 µM unless noted
# [3] = system: NCI-H322M lung; settings: 10 µM unless noted
# [4] = system: HOP-62 NSCLC; settings: 10 µM unless noted
# [5] = system: NCI-H460 lung; settings: 10 µM unless noted
# [6] = system: HOP-92 NSCLC; settings: 10 µM unless noted
# [7] = system: NCI-H522 lung; settings: 10 µM unless noted
# [8] = system: A549/ATCC NSCLC; settings: 10 µM unless noted
# [9] = system: 786-0 renal; settings: 10 µM unless noted
# [10] = system: COLO 205 colon; settings: 10 µM unless noted
# [11] = system: DU-145 prostate; settings: 10 µM unless noted
# [12] = system: K-562 leukemia; settings: 10 µM unless noted
# [13] = system: MALME-3M melanoma; settings: 10 µM unless noted
# [14] = system: MDA-MB-231 breast; settings: 10 µM unless noted
# [15] = system: RXF 393 renal; settings: 10 µM unless noted
# [16] = system: SF-268 CNS; settings: 10 µM unless noted
# [17] = system: SF-295 CNS; settings: 10 µM unless noted
# [18] = system: SF-539 CNS; settings: 10 µM unless noted
# [19] = system: UACC-257 melanoma; settings: 10 µM
# [20] = system: M14 melanoma; settings: 10 µM unless noted
SMILES,growth [1],growth [2],growth [3],growth [4],growth [5],growth [6],growth [7],growth [8],growth [9],growth [10],growth [11],growth [12],growth [13],growth [14],growth [15],growth [16],growth [17],growth [18],growth [19],growth [20]
COC1=CC(c2ccc[nH]2)=N/C1=C\c1[nH]c(C)c(C(=O)CCCCC(=O)Nc2ccccc2)c1C,34.4%,44.1%,87.3%,80.7%,-38.8% (active),-71.4% (active),-45.3% (active),-21.4% (active),93.5%,67.1%,6.29% (active),62.4%,87.7%,-10.1% (active),-63.9% (active),44.1%,-2.61% (active),78.6%,74.4%,13.1%
Clc1ccc2c(c1)NC1(CCSc3ccccc31)n1nccc1-2 (stereo not given),98.5%,92.5%,95.1%,112%,103%,91.6%,89.7%,90%,96.9%,114%,103%,97.4%,85.8%,98.1%,119%,94.8%,97.4%,92.4%,97.4%,96.6%
CC[C@]1(O)C[C@@H]2CN(Cc3c([nH]c4ccccc34)[C@@](C(=O)OC)(c3cc4c(cc3OC)N(C)[C@H]3[C@@](O)(C(=O)OC)[C@H](OC(C)=O)[C@]5(CC)[C@@H]6C[C@@H]6CN6CC[C@]43[C@@H]65)C2)C1,25.7%,50.2%,44.7%,38.8%,6.73% (active),-12% (active),-20.3% (active),22.2%,21.4%,-49.5% (active),7.39% (active),11.8%,38%,0.275% (active),15.2%,28.1%,-13.9% (active),-0.324% (active),71.7%,-23.2% (active)
CCN(CC)CCCC(C)N=c1cc(Nc2cc(=NC(C)CCCN(CC)CC)c3cc(OC)ccc3o2)oc2ccc(OC)cc12 (stereo not given),-43.3% (active),2.33% (active),-38.4% (active),-41.6% (active),-38.7% (active),-29.9% (active),-78.6% (active),-48.6% (active),-7.34% (active),-96.2% (active),2.37% (active),-38.4% (active),-80.1% (active),-51.7% (active),-68.4% (active),-32.1% (active),-9.83% (active),-90.2% (active),-79.1% (active),-87.9% (active)
c1ccc([P+](CCC[P+](c2ccccc2)(c2ccccc2)c2ccccc2)(c2ccccc2)c2ccccc2)cc1,89%,101%,79.5%,75.3%,77.6%,20.1%,43.1%,86.9%,92.5%,45.4%,86.7%,23.2%,65.6%,93.7%,104%,69.2%,73.4%,88%,37%,80.9%
COC1=CC(c2ccc[nH]2)=N/C1=C\c1[nH]c(C)c(C(=O)CCCCC(=O)Oc2ccc3c(c2)CCC2C3CC[C@]3(C)[C@@H](O)CC[C@@H]23)c1C (stereo not given in full),73.3%,61.5%,62.9%,68.4%,29.6%,30.4%,12.9%,52.6%,66.1%,94.6%,30.6%,13.6%,80.1%,10.9%,62.4%,44.6%,80.8%,65.9%,103%,60%
O=c1oc2cc(OS(=O)(=O)c3ccccc3)c(Cl)cc2c2c1CCCCCC2,80.1%,81.7%,95.4%,118%,96.1%,65.7%,73.2%,88.2%,87.7%,94.4%,93.6%,84.9%,106%,89.4%,90.8%,100%,92.6%,78.4%,92.8%,80.3%
COC1=CC(c2ccc[nH]2)=N/C1=C\c1[nH]c(C)c(C(=O)CCC(=O)Oc2ccc3c(c2)CCC2C3CC[C@]3(C)[C@@H](O)CC[C@@H]23)c1C (stereo not given in full),18.4%,15.5%,42.7%,12.4%,1.58% (active),-45.2% (active),-58.9% (active),-10.9% (active),-46.3% (active),31.5%,0.722% (active),-18% (active),9.7% (active),-64.2% (active),-6.4% (active),3.8% (active),20.3%,-18.9% (active),82.4%,-50.8% (active)
COc1ccc(C(=O)/C=C/c2cc(C(=O)c3cc(OC)c(OC)c(OC)c3)ccc2OC)cc1,72.9%,90.7%,91.5%,100%,88.6%,70.5%,-0.114% (active),85.3%,89.4%,75.9%,79.3%,12.8%,77.9%,51.8%,73%,59.2%,98.1%,55%,68%,64.7%
CCCCNC(=O)NS(=O)(=O)c1ccc(N2N=C(c3ccc(C)cc3C)CC2c2ccc(OC)cc2)cc1 (stereo not given),65.4%,86.7%,90.6%,92%,48.3%,75.1%,54.4%,38.4%,61.3%,93.5%,92.4%,58.9%,108%,85.4%,82.6%,84.8%,41.6%,69.7%,72.5%,42.7%
COc1cc2c(cc1OC)C1(C)N(CC2)C(=O)OC1(C)C (stereo not given),110%,92.8%,101%,111%,101%,101%,100%,102%,102%,120%,112%,-78.1% (active),122%,115%,99%,103%,103%,106%,95.6%,101%
CCC1CCc2nc3sc(C(=O)Nc4ccccc4F)c(N)c3cc2C1 (stereo not given),78.2%,89.8%,92.8%,76.4%,75.4%,58.3%,71.9%,79.5%,91.4%,64.2%,55.8%,37.8%,48.7%,69.9%,79.6%,61.5%,46.6%,75%,57.5%,44.4%
COc1ccc(/C=C/c2nc(N3CCOCC3)c3nc(Cl)c(Cl)cc3n2)cc1OC,99.7%,102%,145%,115%,106%,105%,83.1%,96.5%,99.8%,105%,101%,77.7%,144%,110%,109%,105%,87.9%,98.8%,111%,103%
CC(C)[C@H](CO)Nc1nc(Nc2ccc(C(=O)NCCNS(=O)(=O)c3cccc4c(N(C)C)cccc34)c(Cl)c2)c2ncn(C(C)C)c2n1,25.3%,22%,15.4%,1.86% (active),16.2%,-9.2% (active),-31.5% (active),0.602% (active),-1.14% (active),-69.3% (active),29%,10.9%,51.2%,7.36% (active),-57.1% (active),0.765% (active),-16.5% (active),-50.2% (active),3.15% (active),23.5%
CCCCCCC[C@@H](O)CC(=O)N[C@H](CCCCN)C(=O)N[C@H](Cc1c[nH]c2ccccc12)C(=O)NC(CCCCN)C(=O)N[C@H](CC(C)C)C(=O)N[C@H](Cc1ccccc1)C(=O)N[C@H](CCCCN)C(=O)N[C@H](CCCCN)C(=O)N[C@H](CC(C)C)C(=O)N1CCCC1C(=O)N[C@H](CCCCN)C(=O)N[C@H](Cc1ccccc1)C(=O)N[C@H](CC(C)C)C(=O)N[C@H](Cc1c[nH]cn1)C(=O)N[C@H](CC(C)C)C(=O)N[C@H](C)C(=O)N[C@H](CCCCN)C(=O)N[C@H](CCCCN)C(=O)N[C@H](Cc1ccccc1)C(=O)O (stereo not given in full),-41.6% (active),-21.3% (active),-71.9% (active),-59% (active),-25.4% (active),-54.4% (active),-48.8% (active),-47.3% (active),-34.4% (active),-47.6% (active),-77.2% (active),-33.3% (active),-2.57% (active),-71.4% (active),-39% (active),-54.2% (active),-60.8% (active),-30.8% (active),-64.9% (active),-43.4% (active)
